Assay results as given in PubChem BioAssay (Tox21).
Records with an inconclusive call do not appear. Entries that show only a call come without a potency. Calls of active or inactive are those of the source. Unless noted, the call rests on the fitted dose curve.

How the values were obtained:
[1] = Nuclear factor erythroid 2-related factor 2/antioxidant responsive element (Nrf2/ARE) small molecule agonists: qHTS cell viability counter screen in human keratinocytes (AID 1919968; active means well fitted curve in the direction sought with a large enough effect in the repeat runs; an effect the other way counts as inactive or inconclusive; further: nearly all actives have a fitted effect of over 55% in size)
In short: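 Cytotoxicity was multiplexed with the Nrf2/ARE luciferase assay in the same wells. Stably transfected HaCaT keratinocytes were treated with test compounds for 23 h at 37 C. Cell viability was then measured by CellTiter-Fluor fluorescence.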

[2] = Nuclear factor erythroid 2-related factor 2/antioxidant responsive element (Nrf2/ARE) small molecule agonists: luciferase reporter gene qHTS assay in human keratinocytes (AID 1919969); further: nearly all actives have a fitted effect of over 35% in size
[3] = target: Gonadotropin-releasing hormone receptor (Homo sapiens) (UniProt P30968); experiment: Human gonadotropin-releasing hormone receptor (GnRHR) small molecule agonists, calcium flux assay in GnRHR-HEK293 cells (AID 1920063); further: nearly all actives have a fitted effect of over 35% in size
Gonadotropin-releasing hormone receptor (Homo sapiens), sequence (P30968 whole entry, looked up): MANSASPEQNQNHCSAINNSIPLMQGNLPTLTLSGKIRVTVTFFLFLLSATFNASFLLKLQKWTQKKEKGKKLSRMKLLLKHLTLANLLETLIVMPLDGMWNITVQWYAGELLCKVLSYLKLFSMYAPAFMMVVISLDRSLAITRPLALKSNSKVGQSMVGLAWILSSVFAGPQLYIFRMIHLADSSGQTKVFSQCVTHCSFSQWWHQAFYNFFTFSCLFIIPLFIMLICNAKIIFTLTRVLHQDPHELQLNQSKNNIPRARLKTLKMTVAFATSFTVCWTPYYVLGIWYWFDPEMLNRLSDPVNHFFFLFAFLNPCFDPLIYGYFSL
In short: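 Agonist activity was measured as intracellular calcium flux in HEK293 cells engineered to stably express human GnRHR. After dye loading for 1 hour at 37 C, compounds in DMSO were added and fluorescence was followed for 3 minutes.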

[4] = target: KiSS-1 receptor (Homo sapiens) (UniProt Q969F8); experiment: Human kisspeptin (KISS1R) small molecule agonists, calcium flux assay in KISS1R-HEK293 cells (AID 1920064; active means well fitted curve in the direction sought with a large enough effect in the repeat runs; an effect the other way counts as inactive or inconclusive)
KiSS-1 receptor (Homo sapiens), sequence (Q969F8 whole entry, looked up): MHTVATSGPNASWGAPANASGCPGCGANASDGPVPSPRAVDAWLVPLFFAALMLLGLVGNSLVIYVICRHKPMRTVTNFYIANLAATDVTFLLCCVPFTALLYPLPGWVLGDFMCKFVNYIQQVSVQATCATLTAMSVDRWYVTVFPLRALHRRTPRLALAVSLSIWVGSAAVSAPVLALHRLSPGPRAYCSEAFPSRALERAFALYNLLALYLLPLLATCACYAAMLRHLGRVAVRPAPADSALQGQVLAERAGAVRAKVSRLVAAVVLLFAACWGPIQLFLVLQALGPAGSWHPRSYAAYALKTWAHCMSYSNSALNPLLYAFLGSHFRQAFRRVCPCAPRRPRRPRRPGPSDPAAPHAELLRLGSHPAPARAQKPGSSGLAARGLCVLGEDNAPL
In short: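 Agonist activity is monitored as intracellular calcium rise in engineered HEK293 cells carrying human KISS1R. Cells are dye-loaded for 1 h at 37 C before compound addition, and fluorescence is recorded for 3 min.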

[5] = G protein-coupled receptor (GPCR) small molecule agonists, calcium flux assay: HEK293 wild type cell line counter screen (AID 1920065)
In short: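 Seed cells, incubate 18 h (37 C, 5% CO2); add calcium dye, 1 h at 37 C; pin-transfer compounds, ATP control or DMSO; read fluorescence 480/540 nm each second for 3 min.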

[6] = p53 small molecule agonists, cell-based qHTS assay with human liver microsomes (AID 1963577);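 further: p53 response element beta-lactamase reporter cells with liver microsomes plus NADPH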
In short: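 With metabolic activation: human liver microsomes (0.5 mg/mL final) plus NADPH (0.5 mg/mL final) added alongside compounds to p53RE-bla cells; 16 h 37 C exposure; beta-lactamase read by LiveBLAzer fluorescence.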

[7] = p53 small molecule agonists, cell-based qHTS assay with rat liver microsomes (AID 1963578)
In short: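 Metabolic activation by rat liver microsomes and NADPH, each 0.5 mg/mL final, added right after compounds to p53RE-bla reporter cells (4,000/well, plated 5 h earlier). 16 h at 37 C, then LiveBLAzer substrate for 2 h at room temperature in the dark; fluorescence read-out.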

[8] = p53 small molecule agonists, cell-based qHTS assay with human liver microsomes: qHTS cell viability counter screen (AID 1963579); further: nearly all actives have a fitted effect of over 45% in size
In short: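 Metabolic activation used human liver microsomes and NADPH, both 0.5 mg/mL final, over 16 hours at 37 C on p53RE-bla cells (4,000/well). Cytotoxicity measured by CellTiter-Glo luminescence, 30 min at room temperature.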

[9] = p53 small molecule agonists, cell-based qHTS assay with rat liver microsomes: qHTS cell viability counter screen (AID 1963580); further: nearly all actives have a fitted effect of over 45% in size
In short: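 Cytotoxicity counter screen: intracellular ATP read by CellTiter-Glo luminescence in the p53 reporter wells. HCT-116 p53RE-bla cells were treated for 16 h at 37 C alongside rat liver microsomes and NADPH, each 0.5 mg/mL final.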

[10] = p53 small molecule agonists, cell-based qHTS assay: qHTS cell viability counter screen (AID 1963581); further: nearly all actives have a fitted effect of over 45% in size
In short: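 Viability was counter-screened in parallel with the p53 agonist reporter by measuring intracellular ATP luminescence in the same HCT-116 p53RE-bla wells after 16 h compound treatment at 37 C.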

[11] = p53 small molecule agonists, cell-based qHTS assay (AID 1963582; active means well fitted activation curve with a large enough effect in the signal ratio in the repeat runs, not every such curve was filed as active; the % refers to the signal ratio)
In short: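 Cells carrying a p53-responsive bla reporter are treated with test compounds for 16 h at 37 C; beta-lactamase activity is then detected with LiveBLAzer B/G FRET substrate after 2 h at room temperature.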

[12] = target: 5-hydroxytryptamine receptor 2A (Homo sapiens) (UniProt P28223); experiment: 5-hydroxytryptamine receptor 2A (HTR2A) small molecule antagonists, cell-based qHTS assay (AID 1963586); further: nearly all actives have a fitted effect of over 45% in size
5-hydroxytryptamine receptor 2A (Homo sapiens), sequence (P28223 whole entry, looked up): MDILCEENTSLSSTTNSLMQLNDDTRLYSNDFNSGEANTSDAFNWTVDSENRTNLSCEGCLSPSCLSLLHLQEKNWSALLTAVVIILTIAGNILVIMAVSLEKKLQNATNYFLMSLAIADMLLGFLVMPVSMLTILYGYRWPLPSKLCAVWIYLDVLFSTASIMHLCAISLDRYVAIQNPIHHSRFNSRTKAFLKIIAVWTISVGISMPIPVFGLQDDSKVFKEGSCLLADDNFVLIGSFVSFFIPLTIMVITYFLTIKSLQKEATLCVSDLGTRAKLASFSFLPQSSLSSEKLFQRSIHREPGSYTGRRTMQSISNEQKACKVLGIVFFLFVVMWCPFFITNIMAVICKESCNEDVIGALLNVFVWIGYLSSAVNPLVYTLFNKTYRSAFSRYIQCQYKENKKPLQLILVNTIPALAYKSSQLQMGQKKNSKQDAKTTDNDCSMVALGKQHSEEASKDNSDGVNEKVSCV
In short: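 CHO cells stably expressing human HTR2A were plated for 18 h at 37 C, then loaded with calcium dye for 1 h. Compounds were preincubated 5 min at room temperature before DOI (4 nM solution) was added. Kinetic fluorescence was read for 3 min.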

[13] = target: 5-hydroxytryptamine receptor 2A (Homo sapiens) (UniProt P28223); experiment: 5-hydroxytryptamine receptor 2A (HTR2A) small molecule agonists, cell-based qHTS assay (AID 1963587); further: nearly all actives have a fitted effect of over 30% in size
In short: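 Kinetic calcium-flux fluorescence (2 min, 1 sec intervals) after compound addition in agonist mode. HTR2A-CHO cells were cultured 18 h, then dye-loaded 1 h at 37 C.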

[14] = target: Muscarinic acetylcholine receptor M1 (Homo sapiens) (UniProt P11229); experiment: Cholinergic receptor muscarinic 1 (CHRM1) small molecule antagonists, cell-based qHTS assay (AID 1963588); further: nearly all actives have a fitted effect of over 40% in size; further: potency means the concentration at half of the fitted maximal effect
Muscarinic acetylcholine receptor M1 (Homo sapiens), sequence (P11229 whole entry, looked up): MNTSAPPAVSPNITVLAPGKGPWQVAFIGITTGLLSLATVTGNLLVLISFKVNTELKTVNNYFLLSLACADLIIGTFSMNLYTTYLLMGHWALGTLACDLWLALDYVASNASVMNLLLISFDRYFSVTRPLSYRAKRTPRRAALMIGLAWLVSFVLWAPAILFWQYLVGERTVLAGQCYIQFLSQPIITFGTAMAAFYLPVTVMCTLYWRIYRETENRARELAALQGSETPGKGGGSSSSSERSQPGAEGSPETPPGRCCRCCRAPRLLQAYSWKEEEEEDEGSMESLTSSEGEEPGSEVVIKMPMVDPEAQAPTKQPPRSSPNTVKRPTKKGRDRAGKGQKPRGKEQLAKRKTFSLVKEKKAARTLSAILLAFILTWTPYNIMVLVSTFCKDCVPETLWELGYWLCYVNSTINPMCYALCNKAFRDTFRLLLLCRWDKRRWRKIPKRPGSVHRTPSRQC
In short: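 Compounds were tested at 15 concentrations in three independent runs. Dye-loaded CHRM1-CHO cells were exposed 5 min at room temperature before stimulation by acetylcholine added at 50nM. Intracellular calcium was read kinetically on FDSS for 3 min.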

[15] = target: Muscarinic acetylcholine receptor M1 (Homo sapiens) (UniProt P11229); experiment: Cholinergic receptor muscarinic 1 (CHRM1) small molecule agonists, cell-based qHTS assay (AID 1963589); further: nearly all actives have a fitted effect of over 35% in size
In short: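 Cells were plated and incubated 18 h at 37 C/5% CO2, loaded with calcium dye for 1 h at 37 C, then treated with compounds in DMSO. Fluorescence was recorded kinetically at 1 sec intervals.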

[16] = cAMP Responsive Elements (CRE) small molecule agonists, cell-based qHTS assay (AID 1963590)
In short: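 Cells carrying a CRE-driven beta-lactamase reporter (HEK 293T) are seeded, incubated overnight (18 h), and treated with test compounds for 3 h at 37 C; reporter activity is then detected with a FRET substrate after 2 h at room temperature.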

[17] = cAMP Responsive Elements (CRE) small molecule antagonists, cell-based qHTS assay (AID 1963591; active means well fitted inhibition curve with a large enough effect in the signal ratio in the repeat runs, not every such curve was filed as active; the % refers to the signal ratio)
In short: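 Cells (CRE-bla HEK 293T, DMEM with 10% dialyzed FBS and 25 mM HEPES) are seeded and incubated 18 h. Compounds are added with NKH477 agonist at 0.25 uM final for 3 h, then FRET substrate for 2 h.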

[18] = target: Beta-2 adrenergic receptor (Homo sapiens) (UniProt P07550); experiment: Adrenergic beta2 receptor (ADRB2) small molecule antagonists, cell-based qHTS assay (AID 1963592); further: series mostly up to about 92 µM; nearly all actives have a fitted effect of over 50% in size
Beta-2 adrenergic receptor (Homo sapiens), sequence (P07550 whole entry, looked up): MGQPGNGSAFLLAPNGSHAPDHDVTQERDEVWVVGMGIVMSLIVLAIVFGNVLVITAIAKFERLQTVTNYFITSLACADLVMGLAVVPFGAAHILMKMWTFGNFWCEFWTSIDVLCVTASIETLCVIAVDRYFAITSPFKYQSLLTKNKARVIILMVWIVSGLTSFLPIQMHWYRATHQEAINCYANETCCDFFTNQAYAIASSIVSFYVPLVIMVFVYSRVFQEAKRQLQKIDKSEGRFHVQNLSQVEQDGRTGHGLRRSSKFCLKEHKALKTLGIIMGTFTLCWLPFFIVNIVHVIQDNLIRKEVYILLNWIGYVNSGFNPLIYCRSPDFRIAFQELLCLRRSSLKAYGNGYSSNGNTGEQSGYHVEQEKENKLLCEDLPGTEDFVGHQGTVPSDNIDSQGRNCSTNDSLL
In short: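 Assay format: CHO-ADRB2 cells, 18-20hr seeding at 37C/5% CO2, then compound plus 1nM isoproterenol agonist mix for 0.5hr RT. Homogeneous time-resolved fluorescence cAMP detection after 1hr, expressed as 665/615 nm ratio.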

[19] = target: D(2) dopamine receptor (Homo sapiens) (UniProt P14416); experiment: Dopamine D2 receptor (DRD2) small molecule agonists, cell-based qHTS assay (AID 1963594); further: nearly all actives have a fitted effect of over 35% in size
D(2) dopamine receptor (Homo sapiens), sequence (P14416 whole entry, looked up): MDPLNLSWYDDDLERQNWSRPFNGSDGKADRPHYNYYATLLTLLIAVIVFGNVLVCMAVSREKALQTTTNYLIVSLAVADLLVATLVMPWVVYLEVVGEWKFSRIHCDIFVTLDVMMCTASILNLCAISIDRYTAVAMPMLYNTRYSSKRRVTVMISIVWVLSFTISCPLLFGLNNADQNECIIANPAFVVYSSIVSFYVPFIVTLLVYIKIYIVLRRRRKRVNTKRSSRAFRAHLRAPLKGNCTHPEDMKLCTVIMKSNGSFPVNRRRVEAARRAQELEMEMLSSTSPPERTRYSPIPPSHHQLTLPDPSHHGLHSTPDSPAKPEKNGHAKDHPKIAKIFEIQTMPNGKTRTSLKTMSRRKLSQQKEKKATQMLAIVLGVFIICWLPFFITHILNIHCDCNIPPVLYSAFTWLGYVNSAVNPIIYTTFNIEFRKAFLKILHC
In short: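 cAMP accumulation in DRD2-HEK293 cells measured by HTRF after 1 h detection; compounds added 10 min before NKH477 (200nM […]) forskolin-analogue stimulation, 30 min at room temperature, with Ro20-1724 present at 0.1 mM final.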

[20] = target: D(2) dopamine receptor (Homo sapiens) (UniProt P14416); experiment: Dopamine D2 receptor (DRD2) small molecule antagonists, cell-based qHTS assay (AID 1963595; active means well fitted inhibition curve with a large enough effect in the signal ratio in the repeat runs, with a control signal flat; the % refers to the signal ratio)
In short: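 Stable D2 receptor HEK293 line, 24 h after seeding. Compound preincubated 10 min, then quinpirole (12 nM) with forskolin analogue NKH477 (200 nM), 30 min, room temperature. Detection by time-resolved FRET of cAMP.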

SMILES	Potency [1]	Potency [2]	Potency [3]	Potency [4]	Potency [5]	Potency [6]	Potency [7]	Potency [8]	Potency [9]	Potency [10]	Potency [11]	Potency [12]	Potency [13]	Potency [14]	Potency [15]	Potency [16]	Potency [17]	Potency [18]	Potency [19]	Potency [20]
Oc1cc(Cl)ccc1Cl	inactive	inactive	inactive	inactive	inactive	inactive	inactive	inactive	inactive	inactive	inactive	inactive	inactive	inactive	inactive	inactive	inactive	inactive	inactive	inactive
[O-][Cl+2]([O-])O	inactive	inactive	inactive	inactive	inactive	inactive	inactive	inactive	inactive	inactive	inactive	inactive	inactive	inactive	inactive	inactive	inactive	inactive		inactive
C[C@]1(O)CC[C@H]2[C@@H]3CCC4=CC(=O)CC[C@]4(C)[C@@]3(F)[C@@H](O)C[C@@]21C	inactive	inactive	inactive	inactive	inactive	inactive	inactive	inactive	inactive	inactive	inactive	inactive	inactive	inactive	inactive	inactive	inactive	inactive	inactive	
Cc1cnc[nH]1	inactive	inactive	inactive	inactive	inactive	inactive	inactive	inactive	inactive	inactive	inactive	inactive	inactive	inactive	inactive	inactive	inactive	inactive	inactive	inactive
CC(C)C(=O)OCC(C)(C)C(OC(=O)C(C)C)C(C)C (stereo not drawn)	inactive	inactive	inactive	inactive	inactive	inactive	inactive	inactive	inactive	inactive	inactive	inactive	inactive	inactive	inactive	inactive	inactive	inactive	inactive	inactive
CN(C)C(=O)C(c1ccccc1)c1ccccc1	inactive	inactive	inactive	inactive	inactive	inactive	inactive	inactive	inactive	inactive	inactive	inactive	inactive	inactive	inactive	inactive	inactive	inactive	inactive	inactive
CC(C)CCCCCOC(=O)c1ccccc1C(=O)OCCCCCC(C)C	inactive	inactive	inactive	inactive	inactive	inactive	inactive	inactive	inactive	inactive	inactive	inactive	inactive	2.62 µM (active)	inactive	inactive	inactive	inactive	inactive	inactive
Cc1cc(O)ccc1Cl	inactive	inactive	inactive	inactive	inactive	inactive	inactive	inactive	inactive	inactive	inactive	inactive	inactive	inactive	inactive	inactive	inactive	inactive	inactive	inactive
